The source of these data is paper PMC12136788.

The full ranking holds about 24,000 sequences; the median of “enrichment r” is about 0.99, and the highest 2% start at about 3.7. Not all results are given here.

T1: UNK ZnF1-3 (human, UniProt Q9C0B0 31-174)
T1 sequence: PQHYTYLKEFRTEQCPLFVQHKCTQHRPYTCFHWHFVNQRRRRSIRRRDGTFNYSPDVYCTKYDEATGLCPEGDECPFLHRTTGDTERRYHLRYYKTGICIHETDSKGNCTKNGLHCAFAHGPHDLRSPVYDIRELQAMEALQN

B1: chr3:49066234:49066235:-_ENSG00000178035_ENST00000326739|hu_hu|FALSE|FALSE (ssRNA)
RNA: GGGAGUUCUACAGUCCGACGAUCAGAAGUCAGGUCCACCUGGUCUGCAGUGAAGUCGAUGUACCCAGGGAGAAUGAGAAAGUCAUUGUAGGUGAGGCCGUCUCCGCAGUUGAAGAGCUGCUGUGCUGUGAGUCCGUCGUCUGGCAACAGAGGAUUGAGCAUCA
B2: chr8:87366250:87366251:-_ENSMUSG00000003814_ENSMUST00000003912|mus_mus|FALSE|FALSE (ssRNA)
RNA: GGGAGUUCUACAGUCCGACGAUCGAGCAGAUGAAAUCUCAAGCCUAGGGCUUCUCCUCUACACCCCUGUUCCUAGAGUUGGAGGGUAGUGACCAAAAGAUGGAGAAAGGGAGGGACAGAAGGAAAAGAUGUUGAUUCAAAAAUCAACAGAGGAUUGAGCAUCA
B3: chr7:75932113:75932114:+_ENSG00000106211_ENST00000248553|hu_hu|hu_hu_hu_mus_False|28_98 (ssRNA)
RNA: GGGAGUUCUACAGUCCGACGAUCCUGCGACCACUCAUCCGGCAGCCGGGGCACCCCGAAAGCUUGAUCGAAGAGGCGGCUGUGUGCAGGGUACCAGUCCCGGAAUGCCCAGCUGGGCGGGCUCCGCAGCAGCGAGAAGGGCACCAACAGAGGAUUGAGCAUCA
B4: chr4:88367131:88367132:-_ENSMUSG00000070923_ENSMUST00000094993|mus_hu|motif|central (ssRNA)
RNA: GGGAGUUCUACAGUCCGACGAUCUUGGUAAUUGCUAGCUUCCAAAAGCAAAUUCACGCAGGUAUUGUCUGUUCUCAUGAAAUCGGCUGUCUGCACGUAAUUGAUGAGAUCCUGUGGUGUCAUCAGUGGAAAUCGAAUAUUCUUCAACAGAGGAUUGAGCAUCA
B5: chr8:104447970:104447971:+_ENSG00000164934_ENST00000297579|hu_hu|hu_hu_hu_mus_False|48_108 (ssRNA)
RNA: GGGAGUUCUACAGUCCGACGAUCAUAUACCUCCCUGCUUCGGCUCUUGUCCACAGGAAAGAUUCUAAUAGACUUAUCAAAGCUGGCAGACACAAACUCCUUCCCAGUGGGAGAGUAGUCCACAUCAAGUACUGCAGACACGUGCAACAGAGGAUUGAGCAUCA
B6: 31532532_31534450_220_CDS_ENSG00000082213_ENST00000325366|human|control|control (ssRNA)
RNA: GGGAGUUCUACAGUCCGACGAUCGAAAUGUAAAAAACUUACAUUACUGGCAGGAAGAUGCUUUGAGCCUAUGGCCCGGUAUAUAAAGGGUAGAACCUCCUGAUGAUCCUCCACCACCCACACUGGGAGCUUGGGGUAACGCCGCAACAGAGGAUUGAGCAUCA
B7: chr6:117881578:117881579:-_ENSG00000047932_ENST00000052569|hu_hu|motif|central (ssRNA)
RNA: GGGAGUUCUACAGUCCGACGAUCUUUAAUGUAGAAGAUGCCAUCUUUAUUUACAGGCUAAUAAAAAAAUAUUAAACUCAACGGGAUAUAAUACAUUAUCAUAAAUGCAAUAGAUUUGAGGCCAACCAUAAGUGUAAGACUGGACAACAGAGGAUUGAGCAUCA
B8: chr3:144353948:144353949:-_ENSMUSG00000037062_ENSMUST00000163279|mus_hu|FALSE|FALSE (ssRNA)
RNA: GGGAGUUCUACAGUCCGACGAUCACCAAACAACUCUGAAAAUAACCCAUCAAAACAUAAUAUUAAAAUCAUUUGAUUUCUGUUGGAAAACCAGGUAAACAUAGUUUAAAUGCGUUUUUGUCUAUGAAAGCAUUCAGAAAAUUCCAACAGAGGAUUGAGCAUCA
B9: chr7:134094464:134094465:+_ENSMUSG00000030683_ENSMUST00000106335|mus_hu|FALSE|FALSE (ssRNA)
RNA: GGGAGUUCUACAGUCCGACGAUCCUCCGUCUCCGUUUAUCUUUCCCUUUAAUUGUUUUUUUUUUUUUUUUUUUUUUCCUCGUAGGAGUCAGCAAAGAAAGACAAUUUCUCUGCCCCUUGGGAUGGAGGGGCAGAAUUGGGCUACAACAGAGGAUUGAGCAUCA
B10: chr19:3980662:3980663:-_ENSG00000167658_ENST00000309311|hu_mus|FALSE|FALSE (ssRNA)
RNA: GGGAGUUCUACAGUCCGACGAUCGAACACUCUACCAAAGGCAUAGAAGCGGCCUUUGUCAGAGGUUGGCACCAUCUUGGAAAUGUACAUCAUAAGUGGGCCUUUGGGGUCGCAGCUCUUAAUACCCAUGGCGGCCUCAUCGUCCAACAGAGGAUUGAGCAUCA
B11: chr16:45382771:45382772:-_ENSMUSG00000022661_ENSMUST00000163230|mus_mus|motif|central (ssRNA)
RNA: GGGAGUUCUACAGUCCGACGAUCGAGAGUGUUAUUGUGGGCCCAAUGGAUAGGGAGAGCAUGCUUUUGUAAAGAUGUGAACGGCUCACUAAGACUAACAAUAUUGCCUAAGUGCUAUAAAAAUAAGUUAAAUGGACACAUUACCAACAGAGGAUUGAGCAUCA
B12: chr6:44218825:44218826:+_ENSG00000096384_ENST00000371646|hu_hu|FALSE|FALSE (ssRNA)
RNA: GGGAGUUCUACAGUCCGACGAUCGUUGUUCUUUUUCUUCUUGUUCUCAAAAAGGUCAAAGGGAGCCCGACGAGGAAUAAAUAGCAAUGCCCUGAAUUCCAACUGACCUUCUACAGAAAAGUGCUUGACUGCCAAGUGGUCUUCCAACAGAGGAUUGAGCAUCA
B13: chr10:115881139:115881140:-_ENSG00000165813_ENST00000369287|hu_hu|motif|central (ssRNA)
RNA: GGGAGUUCUACAGUCCGACGAUCAUAAAAAUAUUUUCACCAGGGUAGCAUAUAUAACAACAUUUACAUUAUUAAGGAUUCGGUUUUUUUCUUUUACUGAUAAAUCUUGGUUUAAAUUUGCAUGUAACAAUUUUUAGAAAAUAACAACAGAGGAUUGAGCAUCA
B14: chr4:62795864:62795865:+_ENSMUSG00000028358_ENSMUST00000107415|mus_hu|motif|central (ssRNA)
RNA: GGGAGUUCUACAGUCCGACGAUCCAGAGUCUAAAUCAAAUCUGAAGAAACAAAAUGAACCCCCAAACAAGGUAAAAAUUGCGGAAAUGUUAGGGAGAGAAAUUAUUAGGGAGUGGAGACAGUAUCUAUACUUCUCUGAAAAAUCAACAGAGGAUUGAGCAUCA

This test deals with T1, UNK ZnF1-3. As to the kind of experiment: nsRBNS (natural sequence RNA bind-n-seq); RBNS binding buffer (assumed for nsRBNS): 25 mM Tris pH 7.5, 150 mM KCl, 3 mM MgCl2, 0.01% Triton X-100, 500 ug/ml BSA, 20 U/ml SUPERase-In, 4 C; UNK is unkempt and MSI1 is Musashi-1; names of the RNAs are library labels; protein concentration not given here; high values mean tight binding.
On to B1, for which the binding signal worked out at 1.62 enrichment R.

The molecule B2 returned a binding signal of 1.61 enrichment R.

For B3, the binding signal came out at 0.901 enrichment R.

In turn, B4 had a binding signal of 0.896 enrichment R.

B5 gave a binding signal of 1 enrichment R.

B6 returned a binding signal of 0.807 enrichment R.

In turn, B7 came in with a binding signal of 1.5 enrichment R.

B8 yielded a binding signal of 0.744 enrichment R.

Turning to B9, the binding signal is 1.16 enrichment R.

In the case of B10, the binding signal amounted to 1.18 enrichment R.

Regarding B11, the binding signal stood at 2.47 enrichment R.

B12 came in with a binding signal of 0.931 enrichment R.

For B13, the binding signal turned out to be 2.85 enrichment R.

B14 displayed a binding signal of 1.32 enrichment R.
